In PubChem BioAssay:
Active and inactive are the calls of the source.

Assay: S. cerevisiae growth modulation with rapamycin, primary screen, strain BY4716, OD600, 96 h (AID 1091); also: test concentration not given here
Settings: higher = more signal, called active from +8 up or from −8 down

z-score, inactive:
CO[C@H]1O[C@H](CO)[C@@H](OC(=O)Nc2ccc3c(c2)OCO3)[C@H](OC(=O)Nc2ccc3c(c2)OCO3)[C@@H]1OC(=O)Nc1ccc2c(c1)OCO2 5.69
CCCC1(C(=O)OC)C=C2C(=C(C)C(=O)C2C)CN1 (stereo not given) 0.578
CO[C@H]1O[C@H](CO)[C@@H](OC(=O)Nc2ccccc2)[C@H](OC(=O)c2cc3ccccc3[nH]2)[C@H]1OC(=O)c1cc2ccccc2[nH]1 0.216
O=C1O[C@H](c2ccccc2)[C@H](c2ccccc2)N2[C@H]1[C@@H](C(=O)O)[C@]1(C(=O)Nc3ccc(C#CCCO)cc31)[C@H]2c1ccccc1OCCO 0.224
CCCCC[C@H]1OC[C@@]23C=C(Br)[C@@H](CC12)[C@@]1(CO1)C3=O (stereo not given in full) -0.76
CCCCN1CC=CC23O[C@@H]4/C=C\CCC(C)OC(=O)C4[C@H]2C(=O)N(CCCO)[C@@H]3C1=O (stereo not given in full) 0.528
CC[C@@H]1C=C(C(=O)O)[C@H](c2ccc(C#N)cc2)N1S(=O)(=O)c1ccc(C)cc1 -0.104
O=C1[C@H]2C=C(I)[C@H](C[C@@H]2OCCOCCO)[C@@]12CO2 -0.155
COCCOC(=O)N1C(=O)[C@@]2(c3cc(C#CC4=CCCCC4)ccc31)[C@H](C(=O)Nc1nc3ccccc3s1)[C@H]1C(=O)O[C@H](c3ccccc3)[C@H](c3ccccc3)N1[C@@H]2c1ccc(O)cc1 0.364
COc1ccc([C@H]2OC[C@@H]3C[C@H](Cc4ccccc4)C(=O)N32)cc1 0.861
NC(=O)NCC#Cc1ccc2c(c1)[C@]1(C(=O)N2)[C@H](c2ccccc2OCCO)N2[C@H](c3ccccc3)[C@H](c3ccccc3)OC(=O)[C@H]2[C@@H]1C(=O)O -0.675
CC1CC/C=C\[C@H]2OC34C=CCN(c5ccc(Cl)cc5)C(=O)[C@H]3N(C(C)CO)C(=O)[C@]4(C)C2C(=O)O1 (stereo not given in full) 0.334
CCOC(=O)C1=C[C@@H](C(C)C)N(S(=O)(=O)c2ccc(C)cc2)[C@H]1c1ccc(C(F)(F)F)cc1 2.08
OCCCC1=CC(c2ccc(CN3CCCC3)cc2)N(Cc2cc3c(cc2Br)OCO3)CC1 (stereo not given) -0.705
CCCCCCCCCC(O)C1C=CC2C(=O)N(c3ccccc3)C(=O)C2N1Nc1cc(OC)c(OC)c(OC)c1 (stereo not given) -0.236
COCCCNC(=O)[C@@]1(CCC(=O)OC(C)(C)C)N=C(c2ccc(OCCCO)cc2)O[C@H]1c1ccccc1N=[N+]=[N-] -0.875
COc1cc(OC)c(C(O)C2C=CC3C(=O)N(Cc4ccccc4)C(=O)C3N2n2cnnc2)cc1Br (stereo not given) 0.027
C[N+](C)(C)CCCC[C@@H]1NC(=O)[C@@H]2C[C@H](C(=O)NCCCCCCN)[C@H](c3cccc(OCCO)c3)N2C1=O -0.244
O=C1C2C=CC(C(O)C3CC=CCC3)N(Nc3ccccc3)C2C(=O)N1c1ccccc1 (stereo not given) 0.662
C=CCNC(=O)[C@H]1[C@@H]2C(=O)O[C@@H](c3ccccc3)[C@@H](c3ccccc3)N2[C@@H](c2ccccc2OCCO)[C@]12C(=O)N(C(=O)OCCOC)c1ccc(C#CC3(O)CCCCCC3)cc12 4.93
COCCOC(=O)N1C(=O)[C@@]2(c3cc(C#CC4=CCCCC4)ccc31)[C@H](c1ccccc1OCCO)N1[C@H](c3ccccc3)[C@H](c3ccccc3)OC(=O)[C@H]1[C@@H]2C(=O)NC[C@H](O)c1ccccc1 3.28
CCCC[C@@H](O)C1=C(COc2ccccc2)C[C@H]2C(=O)N(Cc3ccccc3)C(=O)[C@H]2[C@H]1CO 0.361
O=C1OCCC/C=C\[C@H]2OC34C=CCN(c5ccc6ccccc6c5)C(=O)[C@H]3N(CCO)C(=O)[C@@H]4C12 (stereo not given in full) 0.341
COC(=O)c1c(CC[C@@H](CO)NC(=O)N[C@@H](C)Cn2cc(-c3ccccn3)nn2)oc(C(C)=O)c1C(=O)OC 0.198
CC(C)C[C@@H]1NC(=O)[C@@H]2C[C@H](C(=O)NCCCCCCN)[C@H](c3cccc(OCCO)c3)N2C1=O -0.502
[N-]=[N+]=Nc1ccccc1C[C@@]1(C(=O)N2CCOCC2)N=C(c2ccc(OCCCO)cc2)O[C@@H]1c1ccccc1 0.0666
CCOC(=O)C[C@H]1[C@H](OC(=O)c2cc3ccccc3oc2=O)[C@@H](NC(=O)CC(C)C)c2cc(OCCCO)ccc2N1C(=O)c1ccc2ccccc2n1 0.665
Cc1ccc(NN2C(C(O)c3c(F)cccc3Cl)C=CC3C(=O)N(C4CCCCC4)C(=O)C32)cc1 (stereo not given) -0.262
O=C1O[C@@H](c2ccccc2)[C@@H](c2ccccc2)N2[C@@H](c3ccc(OCCO)cc3)[C@]3(C(=O)Nc4ccc(C#CC5=CCCCC5)cc43)[C@@H](C(=O)NC[C@H](O)c3ccccc3)[C@H]12 4.09
CCCN1C(=O)[C@]2(Cc3ccccc31)N=C(c1ccc(OCCCO)cc1)O[C@@H]2c1ccccc1 1.44
C[N+](C)(C)CCCCCCNC(=O)[C@@H]1C[C@@H]2C(=O)N3CCC[C@H]3C(=O)N2[C@@H]1c1ccc(O)cc1 -0.696
CCOC(=O)C[C@H]1[C@H](OC(=O)c2ccc(C(=O)c3ccccc3)cc2)[C@@H](NC(=O)CC(C)C)c2cc(OCCCO)ccc2N1C(=O)c1ccccc1 0.276
CC1CC/C=C\[C@H]2OC34C=CCN(C(C)C)C(=O)[C@H]3N(CCO)C(=O)[C@@H]4C2C(=O)O1 (stereo not given in full) 0.323
[N-]=[N+]=Nc1ccccc1C[C@]1(C(=O)N2CCOCC2)COC(c2ccc(OCCCO)cc2)=N1 -2.08
CCCCCCc1nc(Cc2cc(OC)c(OC)c(OC)c2)cc2c1[Si](C(C)C)(C(C)C)OC2 0.0907
